In PubChem BioAssay (EPA / NIEHS):
Where “and” joins values, the source holds several entries; their conditions need not be identical. Equal entries are not always repeated. Records with an inconclusive call do not appear. A structure can be active in one record and inactive in another. Calls of active or inactive are those of the source. How the source made its calls, unless noted: active means hit-call score of the fitted dose curve at least 0.9, where 1 is the maximum; inconclusive means response in the unintended direction; inactive means score below 0.9.

Assays:
[1] = tested on: guinea pig Dopamine Transporter (DAT), gene 100714898; test: NVS_TR_gDAT: NovaScreen (NVS) Transporter Assay for guinea pig Dopamine Transporter (DAT) (AID 2283369);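 further: active compounds lower bound radioligand signal relative to DMSO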
Outline: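 Test chemicals were incubated 2 h with guinea pig striatal membranes and a radioligand; bound label was separated by filtration and counted. Screening ran at 25 uM, followed by concentration-response testing to a 50 uM maximum.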

[2] = biological target: human Dopamine Transporter (DAT), SLC6A3 (gene 6531) (UniProt Q01959); test: NVS_TR_hDAT: NovaScreen (NVS) Transporter Assay for human Dopamine Transporter (DAT) (AID 2283374);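 further: activity means loss of bound radioligand signal relative to DMSO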
Sequence of human Dopamine Transporter (DAT), SLC6A3 (gene 6531) (Q01959 whole entry, looked up): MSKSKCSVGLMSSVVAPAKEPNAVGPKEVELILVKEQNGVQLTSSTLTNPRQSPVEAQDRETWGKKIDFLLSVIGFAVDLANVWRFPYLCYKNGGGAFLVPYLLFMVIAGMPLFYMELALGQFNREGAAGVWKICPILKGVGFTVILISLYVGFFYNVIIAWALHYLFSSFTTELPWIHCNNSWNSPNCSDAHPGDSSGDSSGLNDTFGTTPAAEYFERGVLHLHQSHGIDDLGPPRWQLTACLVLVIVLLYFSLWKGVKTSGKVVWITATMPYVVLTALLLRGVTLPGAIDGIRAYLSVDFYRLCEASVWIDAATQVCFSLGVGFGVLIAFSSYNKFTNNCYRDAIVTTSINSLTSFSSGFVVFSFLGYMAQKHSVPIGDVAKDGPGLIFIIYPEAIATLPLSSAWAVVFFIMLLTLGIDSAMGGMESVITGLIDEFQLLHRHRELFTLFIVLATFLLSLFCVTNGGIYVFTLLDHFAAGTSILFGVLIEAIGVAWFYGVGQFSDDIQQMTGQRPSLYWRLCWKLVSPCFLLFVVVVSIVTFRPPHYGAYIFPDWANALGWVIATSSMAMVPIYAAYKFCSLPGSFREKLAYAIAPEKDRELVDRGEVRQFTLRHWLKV
Outline: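 Duplicate single-point screening at 25 uM preceded concentration-series follow-up of actives. Binding was measured by competitive displacement of a radioligand from DAT protein, filter-counted by scintillation 1 h after dosing. Decrease relative to DMSO taken as activity.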

[3] = biological target: Retinoic acid receptor RXR-alpha (Homo sapiens) (UniProt P19793); test: OT_NURR1_NURR1RXRa_0480: Odyssey Thera (OT) 8-hour HEK293T Protein Complementation Assay for Nurr1/retinoid X receptor (RXR) (AID 2283385)
Sequence of Retinoic acid receptor RXR-alpha (Homo sapiens) (P19793 whole entry, looked up, the tested form may be a part): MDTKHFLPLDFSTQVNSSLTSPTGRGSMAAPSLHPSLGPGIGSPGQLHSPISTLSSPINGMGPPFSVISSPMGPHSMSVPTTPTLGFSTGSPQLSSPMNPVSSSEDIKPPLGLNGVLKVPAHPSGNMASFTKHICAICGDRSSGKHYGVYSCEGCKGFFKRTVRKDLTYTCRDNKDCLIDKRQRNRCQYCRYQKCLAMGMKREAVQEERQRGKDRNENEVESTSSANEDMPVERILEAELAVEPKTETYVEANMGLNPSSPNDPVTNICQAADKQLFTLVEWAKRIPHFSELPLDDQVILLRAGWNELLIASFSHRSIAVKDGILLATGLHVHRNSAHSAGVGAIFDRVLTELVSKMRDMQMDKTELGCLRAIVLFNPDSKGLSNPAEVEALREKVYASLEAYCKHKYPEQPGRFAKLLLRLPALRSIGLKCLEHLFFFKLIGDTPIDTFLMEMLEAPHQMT
Outline: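 Interaction of Nurr1 with RXRα read as reconstituted reporter fluorescence in a HEK293T fragment-complementation system, 8 h post-treatment; increase over DMSO baseline analysed.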

[4] = biological target: Retinoic acid receptor RXR-alpha (Homo sapiens) (UniProt P19793); test: OT_NURR1_NURR1RXRa_1440: Odyssey Thera (OT) 24-hour HEK293T Protein Complementation Assay for Nurr1/retinoid X receptor (RXR) (AID 2283386)
Outline: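 Gain in fluorescence, fitted relative to DMSO, reflects Nurr1–RXRα association in HEK293T cells after 24 h dosing. Bait and prey are each linked to a reporter-protein fragment that reassembles on interaction.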

[5] = biological target: Peroxisome proliferator-activated receptor gamma (Homo sapiens) (UniProt P37231); test: OT_PPARg_PPARgSRC1_0480: Odyssey Thera (OT) 8-hour Protein-Complementation Assay for Peroxisome Proliferator-activated Receptor Gamma / SRC-1 Co-activator (AID 2283387);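 further: nuclear to cytoplasmic split Venus YFP fluorescence ratio reporting PPARg SRC-1 interaction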
Sequence of Peroxisome proliferator-activated receptor gamma (Homo sapiens) (P37231 whole entry, looked up, the tested form may be a part): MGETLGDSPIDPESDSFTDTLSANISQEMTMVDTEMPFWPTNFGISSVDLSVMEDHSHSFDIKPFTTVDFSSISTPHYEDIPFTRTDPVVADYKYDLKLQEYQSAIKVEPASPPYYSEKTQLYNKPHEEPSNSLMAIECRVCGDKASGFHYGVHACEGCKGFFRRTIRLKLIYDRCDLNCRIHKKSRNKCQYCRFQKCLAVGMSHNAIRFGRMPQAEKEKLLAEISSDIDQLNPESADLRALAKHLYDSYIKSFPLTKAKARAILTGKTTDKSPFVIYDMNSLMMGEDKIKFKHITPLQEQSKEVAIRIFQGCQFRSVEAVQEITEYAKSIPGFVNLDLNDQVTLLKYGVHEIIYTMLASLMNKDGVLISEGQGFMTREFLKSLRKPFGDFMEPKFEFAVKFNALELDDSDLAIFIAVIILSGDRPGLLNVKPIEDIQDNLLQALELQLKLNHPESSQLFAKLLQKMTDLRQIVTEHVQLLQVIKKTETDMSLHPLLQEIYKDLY
Outline: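 Read-out: 488 nm N/C fluorescence ratio from complemented Venus YFP fragments, ≥350 cells per image, gain-of-signal fitted against DMSO baseline. Fusions of PPARg/SRC-1 with IFP1/IFP2 expressed transiently in HEK293T; compounds applied 8 h.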

[6] = biological target: rat Androgen Receptor (AR), Ar (gene 24208) (UniProt P15207); test: NVS_NR_rAR: NovaScreen (NVS) Nuclear Receptor Binding Assay for rat Androgen Receptor (AR) (AID 2283366)
Outline: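 Actives from a duplicate single-concentration (25 uM) primary run went on to concentration series. Displacement of radioligand was counted by filtration and scintillation, 18 h post-dose, using prostate extracts from testosterone-pretreated rats, with DMSO as baseline.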

[7] = biological target: Peroxisome proliferator-activated receptor gamma (Homo sapiens) (UniProt P37231); test: NVS_NR_hPPARg: NovaScreen (NVS) Nuclear Receptor Binding Assay for human Peroxisome Proliferator-activated Receptor gamma (PPARg) (AID 2283370)
Outline: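 Fluorescence polarization measures competitive binding to extracted PPARg in a cell-free format. Reading is taken at 2 h; activity is signal loss relative to DMSO. Screening at 25 uM in duplicate preceded confirmatory dose series.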

[8] = biological target: human Serotonin Transporter (SERT), SLC6A4 (gene 6532) (UniProt P31645); test: NVS_TR_hSERT: NovaScreen (NVS) Transporter Assay for human Serotonin Transporter (SERT) (AID 2283372)
Outline: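 Human platelet membrane preparation; displacement of radioligand from serotonin transporter measured after 1 h by filtration and scintillation counting. Single 25 uM duplicate screen, then concentration series for actives, with DMSO as negative baseline.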

[9] = biological target: rat Serotonin Transporter (SERT), Slc6a4 (gene 25553) (UniProt P31652); test: NVS_TR_rSERT: NovaScreen (NVS) Transporter Assay for rat Serotonin Transporter (SERT) (AID 2283375)
Outline: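 Steps: rat forebrain membranes dosed with chemical (25 uM duplicate primary; concentration series for actives); 1 h incubation; labelled ligand bound, filtered, counted by scintillation. Activity scored as signal loss vs DMSO.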

[10] = biological target: human Norepinephrine Transporter (NET), SLC6A2 (gene 6530) (UniProt P23975); test: NVS_TR_hNET: NovaScreen (NVS) Transporter Assay for human Norepinephrine Transporter (NET) (AID 2283377);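 further: cell-free membrane protein extracted from CHO cells expressing human NET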;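 on AC50: displacement of radioligand from human NET seen as loss of scintillation signal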
Sequence of human Norepinephrine Transporter (NET), SLC6A2 (gene 6530) (P23975 whole entry, looked up): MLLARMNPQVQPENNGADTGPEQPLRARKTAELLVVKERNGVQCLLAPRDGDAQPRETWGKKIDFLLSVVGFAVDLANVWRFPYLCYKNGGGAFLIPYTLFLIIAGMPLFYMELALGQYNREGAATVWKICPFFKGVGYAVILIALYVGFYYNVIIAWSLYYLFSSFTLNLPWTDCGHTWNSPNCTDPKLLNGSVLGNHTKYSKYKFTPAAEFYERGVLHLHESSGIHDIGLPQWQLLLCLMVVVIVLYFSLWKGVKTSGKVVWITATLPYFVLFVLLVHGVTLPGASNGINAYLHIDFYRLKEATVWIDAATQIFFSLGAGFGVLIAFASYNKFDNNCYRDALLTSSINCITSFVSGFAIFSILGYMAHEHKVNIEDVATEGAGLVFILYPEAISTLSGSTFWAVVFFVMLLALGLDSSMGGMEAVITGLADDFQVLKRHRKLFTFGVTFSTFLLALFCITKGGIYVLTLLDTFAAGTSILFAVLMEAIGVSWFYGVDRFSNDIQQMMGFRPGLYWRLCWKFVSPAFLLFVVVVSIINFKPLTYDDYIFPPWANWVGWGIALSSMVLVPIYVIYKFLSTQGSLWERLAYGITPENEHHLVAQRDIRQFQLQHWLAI
Outline: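 Single-concentration duplicate screen at 25 uM, then concentration-response for actives; displacement of specific radioligand from human NET in CHO membrane extracts, filter-based scintillation detection at 1 h relative to DMSO.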

[11] = biological target: Agonist Androgen Response Element (ARE), AR (gene 367) (UniProt P10275); test: OT_AR_ARELUC_AG_1440: Odyssey Thera (OT) 24-hour CHO-K1 Luciferase Assay for Agonist Androgen Response Element (ARE) (AID 2283379)
Sequence of Agonist Androgen Response Element (ARE), AR (gene 367) (P10275 whole entry, looked up): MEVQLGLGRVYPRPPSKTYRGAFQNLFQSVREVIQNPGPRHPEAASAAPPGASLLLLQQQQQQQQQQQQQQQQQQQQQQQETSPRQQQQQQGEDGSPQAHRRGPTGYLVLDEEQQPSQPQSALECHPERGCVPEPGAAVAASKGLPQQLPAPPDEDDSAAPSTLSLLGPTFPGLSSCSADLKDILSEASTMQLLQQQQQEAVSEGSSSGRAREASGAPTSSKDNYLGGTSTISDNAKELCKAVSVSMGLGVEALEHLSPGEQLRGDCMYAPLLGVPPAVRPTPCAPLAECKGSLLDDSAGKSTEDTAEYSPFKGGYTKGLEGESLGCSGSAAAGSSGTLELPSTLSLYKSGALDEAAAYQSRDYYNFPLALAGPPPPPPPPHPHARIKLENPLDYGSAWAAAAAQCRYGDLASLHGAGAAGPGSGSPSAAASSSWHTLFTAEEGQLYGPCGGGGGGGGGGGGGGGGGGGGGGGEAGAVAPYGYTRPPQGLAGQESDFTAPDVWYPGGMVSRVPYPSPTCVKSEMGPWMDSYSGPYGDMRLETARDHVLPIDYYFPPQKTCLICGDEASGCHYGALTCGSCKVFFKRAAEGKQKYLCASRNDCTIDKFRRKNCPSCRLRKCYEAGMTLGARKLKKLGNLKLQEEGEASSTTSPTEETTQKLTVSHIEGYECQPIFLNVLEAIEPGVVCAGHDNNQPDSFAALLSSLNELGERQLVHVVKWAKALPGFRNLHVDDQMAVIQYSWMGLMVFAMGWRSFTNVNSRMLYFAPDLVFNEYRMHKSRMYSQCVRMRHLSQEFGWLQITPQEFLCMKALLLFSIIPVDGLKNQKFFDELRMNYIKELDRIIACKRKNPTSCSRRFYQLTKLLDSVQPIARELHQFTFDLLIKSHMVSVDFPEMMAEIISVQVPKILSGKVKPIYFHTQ
Outline: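 Readout: luciferase bioluminescence from CHO-K1 ARE-luc cells, measured 24 h post-dosing; agonism = increased mean luminescence vs DMSO controls, fitted in positive direction.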

[12] = biological target: Estrogen receptor beta (Homo sapiens) (UniProt Q92731); test: OT_ER_ERbERb_1440: Odyssey Thera (OT) 24-hour HEK293T Protein-Complementation Assay for Estrogen Receptor-beta/-beta Homodimer (AID 2283380);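 further: fluorescence gain from ER beta LBD homodimer complementation read by laser scanning cytometry; scored as signal increase over DMSO baseline for both agonists and antagonists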
Sequence of Estrogen receptor beta (Homo sapiens) (Q92731 whole entry, looked up, the tested form may be a part): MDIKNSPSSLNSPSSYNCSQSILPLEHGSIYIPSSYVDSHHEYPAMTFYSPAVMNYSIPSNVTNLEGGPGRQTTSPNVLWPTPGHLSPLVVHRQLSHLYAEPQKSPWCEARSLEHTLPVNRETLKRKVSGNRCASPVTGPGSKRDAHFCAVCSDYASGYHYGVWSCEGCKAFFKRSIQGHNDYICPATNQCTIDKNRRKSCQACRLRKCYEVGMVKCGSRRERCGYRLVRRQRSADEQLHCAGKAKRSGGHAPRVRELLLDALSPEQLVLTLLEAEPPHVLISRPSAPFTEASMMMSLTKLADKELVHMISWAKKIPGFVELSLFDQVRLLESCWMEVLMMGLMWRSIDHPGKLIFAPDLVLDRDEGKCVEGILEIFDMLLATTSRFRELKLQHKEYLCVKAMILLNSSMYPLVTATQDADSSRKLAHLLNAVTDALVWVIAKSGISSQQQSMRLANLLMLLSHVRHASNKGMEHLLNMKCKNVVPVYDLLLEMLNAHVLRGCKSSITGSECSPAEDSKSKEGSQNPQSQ
Outline: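 Fluorescence increase, nuclear for agonists or whole-cell for antagonists, relative to DMSO vehicle, quantified by laser scanning cytometer after fixation and Draq5 staining. Readout from 24 h treatment of HEK293T cells carrying complementation-paired ER beta LBD (aa 310-547).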

[13] = biological target: Bile acid receptor (Homo sapiens) (UniProt Q96RI1); test: OT_FXR_FXRSRC1_0480: Odyssey Thera (OT) 8-hour HEK293T Protein-Complementation Assay for Farnesoid X receptor/SRC-1 Co-activator (AID 2283383)
Sequence of Bile acid receptor (Homo sapiens) (Q96RI1 whole entry, looked up, the tested form may be a part): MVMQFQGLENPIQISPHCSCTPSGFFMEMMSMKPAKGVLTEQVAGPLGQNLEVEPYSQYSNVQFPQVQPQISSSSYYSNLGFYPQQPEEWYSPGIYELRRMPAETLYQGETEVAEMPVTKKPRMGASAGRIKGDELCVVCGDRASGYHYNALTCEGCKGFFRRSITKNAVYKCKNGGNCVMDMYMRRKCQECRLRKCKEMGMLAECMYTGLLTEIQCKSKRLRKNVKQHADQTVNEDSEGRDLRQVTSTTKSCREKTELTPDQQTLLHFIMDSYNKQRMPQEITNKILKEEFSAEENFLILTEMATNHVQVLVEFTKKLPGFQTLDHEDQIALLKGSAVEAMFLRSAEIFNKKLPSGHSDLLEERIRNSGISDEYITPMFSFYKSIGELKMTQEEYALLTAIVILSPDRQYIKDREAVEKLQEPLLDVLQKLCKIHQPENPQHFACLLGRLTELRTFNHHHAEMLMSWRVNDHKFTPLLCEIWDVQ
Outline: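 Binding of FXR to coactivator SRC-1 was read as fluorescence from a reconstituted split reporter in HEK293T cells, 8 h after chemical addition. Only increases in signal versus DMSO were fit.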

[14] = biological target: Bile acid receptor (Homo sapiens) (UniProt Q96RI1); test: OT_FXR_FXRSRC1_1440: Odyssey Thera (OT) 24-hour HEK293T Protein-Complementation Assay for Farnesoid X receptor/SRC-1 Co-activator (AID 2283384)
Outline: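 Protein-fragment complementation: FXR and SRC-1 fused to reporter fragments that reassemble on interaction, read by fluorescence intensity. Human HEK293T cells measured 24 h post-dose; positive-direction fit versus DMSO.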

[15] = biological target: Nuclear receptor subfamily 1 group I member 2 (Homo sapiens) (UniProt O75469); test: NVS_NR_hPXR: NovaScreen (NVS) Nuclear Receptor Binding Assay for human Pregnane X Receptor (PXR) (AID 2283365);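 further: a drop in FRET signal versus DMSO baseline means the compound binds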
Outline: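 Binding was measured by time-resolved fluorescence resonance energy transfer after a 2 h exposure of extracted human PXR protein without cells. Compounds were first tested at 25 uM in duplicate, with concentration series for actives; DMSO defined baseline.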

[16] = biological target: Estrogen receptor (Homo sapiens) (UniProt P03372); test: OT_ERa_GFPERaERE_0480: Odyssey Thera (OT) 8-hour HeLa Transcription Induction Assay for Estrogen Receptor (AID 2283381; active means hit-call score of the fitted dose curve at least 0.9, where 1 is the maximum; inactive means score below 0.9)
Sequence of Estrogen receptor (Homo sapiens) (P03372 whole entry, looked up): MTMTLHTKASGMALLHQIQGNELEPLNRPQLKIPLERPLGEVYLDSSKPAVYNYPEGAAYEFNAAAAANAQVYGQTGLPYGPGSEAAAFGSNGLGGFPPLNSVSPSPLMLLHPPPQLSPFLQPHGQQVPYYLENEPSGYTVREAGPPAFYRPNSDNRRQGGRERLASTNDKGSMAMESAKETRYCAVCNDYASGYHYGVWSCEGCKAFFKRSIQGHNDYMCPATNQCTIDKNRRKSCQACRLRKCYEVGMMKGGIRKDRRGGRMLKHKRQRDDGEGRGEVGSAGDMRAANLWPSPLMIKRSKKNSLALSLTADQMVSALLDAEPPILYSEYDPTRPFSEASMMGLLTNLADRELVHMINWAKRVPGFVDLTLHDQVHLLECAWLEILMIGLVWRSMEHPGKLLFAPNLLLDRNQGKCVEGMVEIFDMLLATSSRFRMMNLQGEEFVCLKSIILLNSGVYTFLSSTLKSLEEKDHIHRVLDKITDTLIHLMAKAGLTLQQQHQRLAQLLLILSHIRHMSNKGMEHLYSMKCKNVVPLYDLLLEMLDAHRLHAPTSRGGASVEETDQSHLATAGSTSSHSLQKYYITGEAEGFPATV
Outline: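 Fluorescence microscopy with high-content image analysis measures ERE-driven GFP induction in HeLa cells at 8 h post-dose. Increases fitted against DMSO baseline.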

[17] = biological target: Estrogen receptor (Homo sapiens) (UniProt P03372); test: OT_ERa_GFPERaERE_0120: Odyssey Thera (OT) 2-hour HeLa Transcription Induction Assay for Estrogen Receptor (AID 2283382)
Outline: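 Fluorescence-microscopy images of the GFP-ERα/ERE reporter, scored by high-content image algorithms, give the readout. HeLa exposure lasted 2 h, and only signal increase over DMSO was fitted.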

[18] = biological target: guinea pig Sigma Receptor, Non-selective Binding, SIGMAR1 (gene 100135589) (UniProt Q60492); test: NVS_OR_gSIGMA_NonSelective: NovaScreen (NVS) Nuclear Receptor Binding Assay for guinea pig Sigma Receptor, Non-selective Binding (AID 2283367)
Sequence of guinea pig Sigma Receptor, Non-selective Binding, SIGMAR1 (gene 100135589) (Q60492 whole entry, looked up): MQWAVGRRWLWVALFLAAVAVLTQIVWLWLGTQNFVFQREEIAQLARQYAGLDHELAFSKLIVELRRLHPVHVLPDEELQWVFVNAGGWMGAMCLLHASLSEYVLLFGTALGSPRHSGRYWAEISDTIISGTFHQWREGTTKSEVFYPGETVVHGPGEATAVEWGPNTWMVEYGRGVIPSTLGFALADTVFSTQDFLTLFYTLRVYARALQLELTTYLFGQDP
Outline: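 Guinea pig brain membrane sigma sites were labelled with a radioligand, and bound radioactivity was counted after filtration 1 h post-dose. Compounds were screened at 25 uM in duplicate, then retested as concentration series when active.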

[19] = tested on: rat Norepinephrine Transporter (NET), gene 83511; test: NVS_TR_rNET: NovaScreen (NVS) Transporter Assay for rat Norepinephrine Transporter (NET) (AID 2283373)
Outline: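 Competitive radioligand displacement at the rat NET using forebrain membrane preparations, 1 h incubation, filter-based scintillation readout. Primary testing in duplicate at a single 25 uM concentration; confirmed actives retested across concentrations.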

Measured: AC50

O=C(OC[C@H]1O[C@@H](OC(=O)c2cc(O)c(O)c(OC(=O)c3cc(O)c(O)c(O)c3)c2)[C@H](OC(=O)c2cc(O)c(O)c(OC(=O)c3cc(O)c(O)c(O)c3)c2)[C@@H](OC(=O)c2cc(O)c(O)c(OC(=O)c3cc(O)c(O)c(O)c3)c2)[C@@H]1OC(=O)c1cc(O)c(O)c(OC(=O)c2cc(O)c(O)c(O)c2)c1)c1cc(O)c(O)c(OC(=O)c2cc(O)c(O)c(O)c2)c1
inactive: [1] | [3] | [5]
active: [2] 2.65 µM | [3] 20.5 µM | [4] 15.2 µM

CCOc1cccc(-n2cc(C(=O)N3CCN(c4cc(C(=O)O)c5ccccc5c4)CC3)nc2-c2ccc(C)cc2)c1
inactive: [7] | [11] | [12] | [5]
active: [6] 13.5 µM | [1] 23.8 µM | [8] 34.2 µM | [2] 8.21 µM | [9] 14.7 µM | [10] 13.7 µM | [13] 11.3 µM | [14] 11.3 µM

COC(=O)c1ccccc1O
inactive: [15] | [12] | [16] | [17] | [3]

O=C(O)c1cccc(N(Cc2cccnc2)c2ccc(OC(F)F)c(OC(F)F)c2)c1
inactive: [6] | [11] | [12] | [5]
active: [7] 25 µM | [3] 29.4 µM | [4] 32.4 µM

CC(C)CCCCCCCOC(=O)CCCCC(=O)OCCCCCCCC(C)C
inactive: [18] | [10] | [13] | [14] | [4] | [5]
active: [2] 25 µM

CC(=O)OCCC(C)C
inactive: [15] | [1] | [2] | [10] | [12] | [3] | [4] | [5]

CCOC(=O)c1ccc(C2CCC(NC[C@H](O)COc3ccc(O)c(NS(C)(=O)=O)c3)CC2)cc1 (some centres not stated)
active: [1] 8.87 µM | [8] 14.9 µM | [19] 7.29 µM | [2] 0.321 µM | [9] 1.71 µM | [10] 1.01 µM | [14] 28.8 µM | [4] 10.4 µM
inactive: [7] | [5]

O=C(O)CC(O)C(=O)O (configuration not stated)
active: [18] 14.8 µM | [1] 5.6 µM | [2] 4.96 µM
inactive: [12] | [3] | [4] | [5]

O=C(O)CCN(C1(C(=O)NO)CCCC1)S(=O)(=O)c1ccc(Oc2ccc(F)cc2)cc1
inactive: [18] | [12] | [3] | [4] | [5]

Cn1c(=O)cc(Oc2ccc(F)cc2F)c2cnc(NCC(C)(C)O)nc21
active: [7] 32.4 µM | [10] 4.35 µM
inactive: [18] | [12] | [16] | [17] | [13] | [14] | [4] | [5]

CCc1cc(SCc2sc(-c3ccc(C(F)(F)F)cc3)nc2CN2CCN(c3ccc(OC)cc3)CC2)ccc1OCC(=O)O
inactive: [12] | [13]
active: [1] 15.2 µM | [7] 7.42 µM | [2] 13.9 µM | [10] 4.89 µM | [14] 12 µM | [5] 345 nM and 1.09 µM

CC(C)c1cccc(C(C)C)c1N1C(=O)c2ccc(O)cc2C1=O
active: [7] 16.1 µM | [13] 20.7 µM | [14] 2.63 µM | [3] 35.4 µM
inactive: [3] | [4] | [5]

CC(C)=CCC/C(C)=C\CO
inactive: [7] | [11] | [13] | [14] | [3] | [4] | [5]

COc1ccc2sc(C(=O)Nc3nnn[nH]3)c(OC(C)C)c2c1
active: [7] 5.14 µM
inactive: [10] | [12] | [16] | [17] | [5]

Cn1cnc([N+](=O)[O-])c1Sc1ncnc2nc[nH]c12
inactive: [7] | [12] | [16] | [17] | [3] | [4] | [5]

Cc1c(-c2cccnc2)c2ccccc2n1CCCCC(=O)O
inactive: [7] | [12] | [13] | [14] | [3] | [5]

CC(C)(O)c1coc(S(=O)(=O)NC(=O)Nc2c3c(cc4c2CCC4)CCC3)c1
inactive: [7] | [12] | [13] | [3] | [4] | [5]

Fc1ccccc1[C@@H](F)COC1CCC(Nc2ncnc3[nH]ncc23)CC1 (some centres not stated)
inactive: [11] | [12] | [3] | [5]
active: [9] 2.48 µM

CC(C)CCO
inactive: [2] | [12] | [16] | [17] | [4] | [5]

C=CC(=C)CCC=C(C)C
inactive: [7] | [12] | [16] | [17] | [3] | [4] | [5]
